# Reference: the supplement of paper PMC3545927
# The other results are listed elsewhere or left out. The true hit rate is not given.
# Biological target: furin, P09958
# Test: furin cleavage Z-score vs untreated control; higher = more cleavage, active = 3.5 or more, inactive = 1 or less, 8 variable residues between constant flanks
# Outline: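 Purified furin digested bead-held 8-mer peptide–cDNA fusions at 1:10 enzyme:substrate in 0.01 ml of 50 mM HEPES pH 7.5 with CaCl2 and NaCl for 7.5, 15 or 30 min. The cleavage Z-score compares sequencing counts of released DNA with furin-free reactions on a log scale, with lowess adjustment and median absolute deviation scaling.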
# Sequence of furin, P09958 (P09958 whole entry): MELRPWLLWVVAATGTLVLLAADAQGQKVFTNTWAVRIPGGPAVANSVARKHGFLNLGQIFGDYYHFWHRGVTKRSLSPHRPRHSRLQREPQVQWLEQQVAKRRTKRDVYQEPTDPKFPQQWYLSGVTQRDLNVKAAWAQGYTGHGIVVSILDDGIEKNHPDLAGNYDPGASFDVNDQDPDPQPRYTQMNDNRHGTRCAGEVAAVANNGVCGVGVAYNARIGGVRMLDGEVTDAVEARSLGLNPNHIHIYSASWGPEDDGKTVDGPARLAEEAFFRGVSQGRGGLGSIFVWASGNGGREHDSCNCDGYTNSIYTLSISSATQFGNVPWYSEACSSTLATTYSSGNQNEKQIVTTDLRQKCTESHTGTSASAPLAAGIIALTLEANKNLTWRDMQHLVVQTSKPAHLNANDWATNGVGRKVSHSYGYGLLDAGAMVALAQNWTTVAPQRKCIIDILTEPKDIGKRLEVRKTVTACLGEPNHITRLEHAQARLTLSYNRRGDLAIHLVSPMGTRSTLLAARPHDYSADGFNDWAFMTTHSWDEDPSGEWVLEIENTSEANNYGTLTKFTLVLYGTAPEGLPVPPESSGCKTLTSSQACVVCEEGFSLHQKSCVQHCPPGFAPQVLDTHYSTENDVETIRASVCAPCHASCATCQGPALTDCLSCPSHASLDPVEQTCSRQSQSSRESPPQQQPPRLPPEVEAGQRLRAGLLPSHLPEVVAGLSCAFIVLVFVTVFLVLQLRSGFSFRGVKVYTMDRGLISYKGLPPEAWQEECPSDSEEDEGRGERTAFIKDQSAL
Sequence,furin cleavage Z-score (7.5 min),furin cleavage Z-score (15 min),furin cleavage Z-score (30 min)
CAAATLGFGAAGNASASA [HC790],-0.962 (inactive),1.23,1.13
CARDGRKVTVAGNASASA [FS-2902],-0.804 (inactive),-0.377 (inactive),-1.67 (inactive)
CARAKRKVTRAGNASASA [FS-2636],3.09,4.94 (active),4.17 (active)
CARAKRRGGGAGNASASA [FS-2886],0.374 (inactive),-1.9 (inactive),0.196 (inactive)
CANLLSVEEAAGNASASA [HC1411],1.03,-1.37 (inactive),1.04
CARKRRPYGSAGNASASA [FS-1960],-0.105 (inactive),0.526 (inactive),-2 (inactive)
CARKGRSQSVAGNASASA [FS-2688],0.447 (inactive),1.69,2.28
CARKNRSTASAGNASASA [FS-3159],4.98 (active),6.48 (active),5.71 (active)
CARKNRSFYAAGNASASA [FS-3222],-0.489 (inactive),0.152 (inactive),-1.6 (inactive)
CARKNRSQIVAGNASASA [FS-1731],0.382 (inactive),1.89,1.82
CARKGRSYGSAGNASASA [FS-1902],2.38,4.19 (active),3.35
CAESVTSTWVAGNASASA [HC2177],0.711 (inactive),-0.0286 (inactive),-0.582 (inactive)
CASCLWMMLLAGNASASA [HC527],0.0621 (inactive),-0.464 (inactive),0.433 (inactive)
CAHYQDVLKEAGNASASA [HC1402],-0.724 (inactive),-0.493 (inactive),0.655 (inactive)
CAYGAKDVRCAGNASASA [HC1422],-0.0596 (inactive),0.548 (inactive),0.765 (inactive)
CAQRSRQVRCAGNASASA [FS-482],0.775 (inactive),0.292 (inactive),1.12
CALSRRRVRCAGNASASA [FS-1543],10.2 (active),7.81 (active),8.22 (active)
CAIRRRTQRCAGNASASA [FS-933],7.07 (active),6.92 (active),6.54 (active)
CAQRQRSVRCAGNASASA [FS-481],1.64,0.494 (inactive),0.731 (inactive)
CALRERPVRCAGNASASA [FS-458],2.04,2.12,4.39 (active)
CAINRRTGRPAGNASASA [FS-34],-0.402 (inactive),-1.89 (inactive),-1.13 (inactive)
CATTPCSASWAGNASASA [HC1883],-0.499 (inactive),0.682 (inactive),-0.342 (inactive)
CAVVGCSMSYAGNASASA [HC2036],1.64,-0.0657 (inactive),1.23
CASTPCSGSWAGNASASA [HC1837],-0.691 (inactive),-0.464 (inactive),-0.623 (inactive)

Sequence,furin cleavage Z-score (7.5 min),furin cleavage Z-score (15 min),furin cleavage Z-score (30 min)
CARRARSSVCAGNASASA [FS-2771],-0.135 (inactive),0.0716 (inactive),2.53
CARPWKSVALAGNASASA [FS-1765],1.43,0.873 (inactive),-0.932 (inactive)
CARPRRELSLAGNASASA [FS-2501],9.83 (active),9.15 (active),8.79 (active)
CARRARAVHDAGNASASA [FS-2769],0.991 (inactive),0.269 (inactive),0.722 (inactive)
CARRARSWAEAGNASASA [FS-1772],0.748 (inactive),2.17,4.73 (active)
CARPRRVIARAGNASASA [FS-2746],0.722 (inactive),0.121 (inactive),1.35
CARRARSPHDAGNASASA [FS-1834],8.36 (active),9.74 (active),9.02 (active)
CARPRRSLALAGNASASA [FS-2504],7.93 (active),10.2 (active),8.84 (active)
CALAVFGPLWAGNASASA [HC607],0.672 (inactive),0.344 (inactive),1.61
CALPGCSFSIAGNASASA [HC245],-0.725 (inactive),0.0221 (inactive),1.53
CAEVVTSTWEAGNASASA [HC2252],1.19,1.24,-0.113 (inactive)
CATTPCSGSKAGNASASA [HC1934],-0.794 (inactive),0.477 (inactive),-0.455 (inactive)
CASTGLYHVTAGNASASA [HC259],1.56,0.496 (inactive),-0.862 (inactive)
CAMEECSQLLAGNASASA [HC1745],0.641 (inactive),1.59,1.09
CANTRPPLGNAGNASASA [HC431],-0.78 (inactive),-0.196 (inactive),0.451 (inactive)
CAYLEVVTSTAGNASASA [HC2269],1.41,0.163 (inactive),0.356 (inactive)
CARRARVVHMAGNASASA [FS-2772],-0.133 (inactive),-2.18 (inactive),-0.247 (inactive)
CARRGRFKGLAGNASASA [FS-2773],-2.35 (inactive),0.257 (inactive),-0.0126 (inactive)
CARPQRSACHAGNASASA [FS-1832],-0.244 (inactive),1.03,2.47
CARPRRETCHAGNASASA [FS-2358],7.06 (active),6.02 (active),6.63 (active)
CARRARFLHEAGNASASA [FS-2177],0.34 (inactive),2.97,5.38 (active)
CARRGRSRSRAGNASASA [FS-2774],-0.725 (inactive),-0.261 (inactive),-0.331 (inactive)
CARRGREILLAGNASASA [HC663],2.14,3.52 (active),5.12 (active)
CARRARSLALAGNASASA [FS-2770],4.92 (active),6.9 (active),6.89 (active)
